According to PubChem BioAssay (NCI):
The panel holds about 79,000 compounds, 15% with a hit somewhere; the sample as a whole holds those more often. Active and inactive are the calls of the source. Rule as the data show it: active = growth inhibition above about 70%; inactive = the rest.

Experiments:
[1] = NCI Yeast Anticancer Drug Screen. Data for the rad50 strain (AID 155);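 also: 0% = growth of vehicle-only cultures of the same strain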; details: S. cerevisiae rad50 strain growth inhibition, hits give high values
Summary of the method: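 Yeast carrying a defined DNA repair defect were exposed to test compounds, and growth was compared with vehicle-treated controls to give percent inhibition.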

[2] = NCI Yeast Anticancer Drug Screen. Data for the mec2-1 strain (AID 157); details: S. cerevisiae mec2-1 strain, hits give high values
Summary of the method: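 Readout is yeast growth inhibition, normalised to vehicle-treated controls, in the mec2-1 strain exposed to compound.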

[3] = NCI Yeast Anticancer Drug Screen. Data for the sgs1 mgt1 strain (AID 161);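 also: 0% = growth of cultures given vehicle only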; details: S. cerevisiae sgs1 mgt1 strain, hits give high values
Summary of the method: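 Compounds are added to genetically altered yeast, and growth is compared with cultures given vehicle alone to give percent inhibition.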

[4] = NCI Yeast Anticancer Drug Screen. Data for the cln2 rad14 strain (AID 165);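 also: 0% = growth equal to vehicle treated cultures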; details: S. cerevisiae cln2 rad14 strain, hits give high values
Summary of the method: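 Relative to vehicle controls, growth inhibition of compound-treated cln2 rad14 yeast was recorded.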

[5] = NCI Yeast Anticancer Drug Screen. Data for the bub3 strain (AID 167); details: S. cerevisiae bub3 mutant strain, hits give high values
Summary of the method: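 Compounds were applied to a genetically altered yeast strain carrying a cell-cycle control defect. Growth inhibition was scored against vehicle-treated controls.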

[6] = NCI Yeast Anticancer Drug Screen. Data for the mlh1 rad18 strain (AID 175); details: S. cerevisiae mlh1 rad18 strain growth inhibition, hits give high values
Summary of the method: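 Test agents were incubated with a yeast strain of defined genotype (DNA damage repair defect). Inhibition of growth was derived by comparison with vehicle-exposed cultures.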

[7] = at 5.0 µM (retest, dose inferred, filed as 0.5)
[8] = at 50.0 µM (retest, dose inferred, filed as 5.0)

Measured: growth inhibition

CC/C(=C\c1ccc(Cl)c(Cl)c1)[N+](=O)[O-]
inactive: [2]; [7] 52% | [4]; [7] 13% | [5]; [7] 60% | [6]; [7] 14%
active: [1]; [7] 97% | [1]; [8] 99% | [2]; [8] 100% | [3]; [7] 99% | [3]; [8] 100% | [4]; [8] 99% | [5]; [8] 99% | [6]; [8] 99%

O=[n+]1c2ccccc2n([O-])c2ccccc21
inactive: [2]; [7] 22% | [3]; [7] 61% | [4]; [7] 18% | [5]; [7] 0%
active: [1]; [7] 93% | [1]; [8] 98% | [2]; [8] 99% | [3]; [8] 99% | [4]; [8] 98% | [5]; [8] 99% | [6]; [7] 79% | [6]; [8] 98%

O=C(CBr)OCC(O)CCl (stereo not drawn)
active: [1]; [7] 92% | [1]; [8] 99% | [2]; [7] 70% | [2]; [8] 100% | [3]; [7] 96% | [3]; [8] 100% | [4]; [8] 99% | [5]; [7] 79% | [5]; [8] 100% | [6]; [8] 99%
inactive: [4]; [7] 49% | [6]; [7] 47%

CCC(CC)COC(=O)CI
inactive: [1]; [7] 33% | [2]; [7] 19% | [3]; [7] 28% | [4]; [7] 15% | [4]; [8] 40% | [5]; [7] 50% | [6]; [7] -20%
active: [1]; [8] 97% | [2]; [8] 79% | [3]; [8] 99% | [5]; [8] 86% | [6]; [8] 87%

O=C([CH-]C(=O)c1ccccc1)c1ccccc1.O=C([CH-]C(=O)c1ccccc1)c1ccccc1.[La+3].[OH-].[OH3+]
inactive: [1]; [7] 24% | [1]; [8] 24% | [3]; [7] 27% | [3]; [8] 27% | [5]; [7] 37% | [5]; [8] 37% | [6]; [7] 25% | [6]; [8] 25%
active: [1]; at 50.0 µM 92% | [3]; at 50.0 µM 93.7% | [5]; at 50.0 µM 91.2% | [6]; at 50.0 µM 88.2%

O=C(CBr)OCCBr
active: [1]; [8] 99% | [2]; [8] 99% | [3]; [7] 73% | [3]; [8] 100% | [4]; [8] 98% | [5]; [8] 99% | [6]; [8] 98%
inactive: [1]; [7] 59% | [2]; [7] 33% | [4]; [7] 25% | [5]; [7] 56% | [6]; [7] 29%

O=c1s[se]c2ccccc12
active: [1]; [8] 98% | [1]; at 50.0 µM 84.2% | [3]; [8] 99% | [3]; at 50.0 µM 90.1% | [4]; [8] 98% | [4]; at 50.0 µM 92.2% | [5]; [8] 99% | [5]; at 50.0 µM 89.8% | [6]; [8] 97% | [6]; at 50.0 µM 91.9%
inactive: [1]; [7] 27% | [3]; [7] 17% | [4]; [7] 21% | [5]; [7] -2% | [6]; [7] 25%

NS(=O)(=O)CCl.[Hg]
active: [1]; [8] 99% | [2]; [8] 100% | [3]; [8] 100% | [4]; [8] 98% | [5]; [8] 99% | [6]; [8] 93%
inactive: [1]; [7] 13% | [2]; [7] 17% | [3]; [7] 15% | [4]; [7] 3% | [5]; [7] 2% | [6]; [7] -16%

CO/C1=C\C(C)=C\C(C)C(O)C(C)C/C(C)=C/C=C/C(OC)C(C(C)C(O)C(C)C2(O)CC(O)C(C)C(C(C)C)O2)OC1=O (stereo not drawn)
inactive: [1]; [7] 1% | [3]; [7] 8% | [4]; [7] 9% | [5]; [7] 5% | [6]; [7] 0%
active: [1]; [8] 84% | [1]; at 50.0 µM 85.2% | [3]; [8] 85% | [3]; at 50.0 µM 84.5% | [4]; [8] 78% | [4]; at 50.0 µM 74.1% | [5]; [8] 88% | [5]; at 50.0 µM 86.2% | [6]; [8] 88% | [6]; at 50.0 µM 81.2%

CCCCCCCNC(=O)CI
inactive: [1]; [7] 42% | [2]; [7] 13% | [3]; [7] 33% | [4]; [7] 9% | [5]; [7] 52% | [6]; [7] 23%
active: [1]; [8] 99% | [2]; [8] 100% | [3]; [8] 100% | [4]; [8] 94% | [5]; [8] 100% | [6]; [8] 99%

C1CC[N-]CC1.C1CC[N-]CC1.N#C[S-].N#C[S-].[Cd]
active: [1]; [8] 86% | [3]; [8] 81% | [5]; [8] 73%
inactive: [1]; [7] 33% | [2]; [7] 18% | [2]; [8] 69% | [3]; [7] 15% | [4]; [7] 11% | [4]; [8] 57% | [5]; [7] 10% | [6]; [7] -4% | [6]; [8] 66%

N#Cc1cc([N+](=O)[O-])c(Cl)c([N+](=O)[O-])c1Cl
active: [1]; [8] 98% | [1]; at 50.0 µM 92.6% | [2]; [8] 99% | [2]; at 50.0 µM 93.2% | [3]; [7] 100% | [3]; [8] 98% | [4]; [7] 70% | [4]; [8] 97% | [5]; [7] 99% | [5]; [8] 96% | [6]; [8] 99% | [6]; at 50.0 µM 92.1%
inactive: [1]; [7] 50% | [2]; [7] 61% | [6]; [7] 41%
